Experimental data taken from PubChem BioAssay (EPA / NIEHS).
Where “and” joins values, the source holds several entries; their conditions need not be identical. Equal values may be shown once. Records with an inconclusive call do not appear. Calls of active or inactive are those of the source. Rule for the calls: active = hit-call score of the fitted dose curve at least 0.9, where 1 is the maximum; inconclusive = response in the unintended direction; inactive = score below 0.9.

experiment: CCTE_Shafer_MEA_acute_AB: CCTE's Alamar Blue Assay for Cytotoxicity in the Neural Acute Assay, Shafer Lab (AID 2284069);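 note: active compounds lower the viability signal compared with DMSO wells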
Protocol: CCTE_Shafer_MEA_acute assay is conducted using Axion Biosystems 48 well microelectrode array (MEA) plates and Maestro recording system. Each well of the MEA plate contains a grid of 16 microelectrodes embedded in the culture surface. Electrically active cells, such as neurons, can be cultured over the electrodes, and electrical activity in these cells can be recorded extracellularly. The spontaneous firing of neurons is captured from each electrode on a microsecond timescale providing both temporally and spatially precise data. […] The CCTE_Shafer_MEA_acute assay uses primary cultures of rat cortical neurons. As these cultures mature over time, neural networks develop functional activity and form cohesive networks in which electrical activity can be highly coordinated. Baseline 40-minute recordings are made on days post-plating 13 or 15, followed by a secondary 40-minute recording after chemical exposure.CCTE_Shafer_MEA_acute_AB is a component of the CCTE_Shafer_MEA_acute assay. It measures the resazurin reduction using fluorescence.Data from the assay component CCTE_Shafer_MEA_acute_AB was analyzed into 1 assay endpoint. This assay endpoint, CCTE_Shafer_MEA_acute_AB, was analyzed in the positive analysis fitting direction relative to DMSO as the negative control and baseline of activity. Using a type of viability reporter, loss-of-signal activity can be used to understand cell viability.
Metabolic activity was determined using the CellTiter Blue (CTB) assay (Promega Cat. #8081), following the manufacturer's instructions with the following modifications. Following the removal of the 50 uL sample for the LDH assay, 450 uL of media was removed from each well and replaced with 200 uL of fresh media containing a 1:6 dilution of CTB reagent for the determination of metabolic activity. Fluorescence was measured in a Fluorostar Optima fluorimeter using an excitation wavelength of 544 nm and an emission wavelength of 590 nm.

| SMILES | outcome | AC50 |
| --- | --- | --- |
| Clc1ccc(C(c2ccc(Cl)cc2)C(Cl)(Cl)Cl)cc1 | inactive | – |
| CC(C)(O)c1cnn2c(-c3ccc(F)c(-c4c(F)cccc4C#N)c3)cnc2n1 | inactive | – |
| O=C(N[C@H](c1ccccc1)[C@@H]1CN2CCC1CC2)c1c(Cl)ccc(C(F)(F)F)c1Cl | inactive | – |
| CCCCCOC(=O)c1ccccc1C(=O)OCCCCC | inactive | – |
| CC(C)(OOC(C)(C)c1ccccc1)c1ccccc1 | inactive | – |
| CCCCCCCCn1sccc1=O | inactive | – |
| Cc1cc(N=Nc2ccccc2C)ccc1N | inactive | – |
| CCC(C)c1ccc(O)cc1 (stereo not drawn) | inactive | – |
| CC(C)COC(=O)c1ccccc1C(=O)OCC(C)C | inactive | – |
| ClC1=C(Cl)C2(Cl)C3C(Cl)C=CC3C1(Cl)C2(Cl)Cl (stereo not drawn) | inactive | – |
| CCCCOC(=O)c1ccccc1C(=O)OCc1ccccc1 | inactive | – |
| COC(=O)Nc1nc2ccccc2[nH]1 | inactive | – |
| CC(C)(C)C(O)(CCc1ccc(Cl)cc1)Cn1cncn1 (stereo not drawn) | inactive | – |
| CCN(CC)N=O | inactive | – |
| CCN(CC)CCO | inactive | – |
| [Cl-].[Cl-].[Hg+2] | – | 32.6 µM (active) |
| O=[N+]([O-])C(Br)(CO)CO | – | 26.9 µM (active) |
| Clc1ccc(C(c2ccc(Cl)cc2)C(Cl)Cl)cc1 | inactive | – |
| C[N+](C)(C)CC1CO1 (stereo not drawn) | inactive | – |
| N#CC(Br)Br | inactive | – |
| O=[N+]([O-])c1ccc(Oc2ccc(Cl)cc2Cl)cc1 | inactive | – |
| c1ccc(N=Nc2ccccc2)cc1 | inactive | – |
| CCC[CH2][Sn]([Cl])([CH2]CCC)[CH2]CCC | – | 1.92 µM (active) and 3.06 µM (active) |
| c1ccc(NNc2ccccc2)cc1 | inactive | – |
| ClCCOCCCl | inactive | – |
| Cc1ccc(N)c(N)c1 | inactive | – |
| O=Cc1ccco1 | inactive | – |
| O=P(OCCCl)(OCCCl)OCCCl | inactive | – |
